# DAX1 inh-1 = inhibits human nuclear receptor DAX1; P51843; HEK293 Gal4-DAX1 luciferase reporter, luminescence; inhibition, % at 6.75 µM; actives 0.99% (n = 340,000); AID 504766;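 active means inhibition above the mean over all tested compounds plus 3 SD, cut at about 4.2% in these data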;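 further: 0% = DAX1-transfected cells with DMSO and 100% = empty-vector control cells with DMSO; inhibition shows as a rise in luminescence from relieved DAX1 repression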
# Target sequence (P51843 207-470 limits assumed): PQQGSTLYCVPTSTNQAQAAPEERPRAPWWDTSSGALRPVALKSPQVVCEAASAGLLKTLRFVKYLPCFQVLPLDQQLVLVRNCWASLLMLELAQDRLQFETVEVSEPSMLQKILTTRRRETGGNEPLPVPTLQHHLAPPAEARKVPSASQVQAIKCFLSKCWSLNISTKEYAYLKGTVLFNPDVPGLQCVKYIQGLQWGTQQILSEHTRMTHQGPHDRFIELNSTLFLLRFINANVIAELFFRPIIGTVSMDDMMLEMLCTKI
# hcDAF-12 act = activators of H. contortus DAF-12 nuclear receptor. HEK293 hcDAF-12 lit1-tk-luc reporter, luminescence; 0% DMSO, 100% Δ7-dafachronic acid. activation, % at 6.8 µM. actives 1.4% (n = 370,000);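 active means activation above the mean of all tested compounds plus 3 SD, cut at about 5.5% in these data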;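 further: 100% = response to 3 µM Δ7-dafachronic acid high control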
# hgDAF-12 ag = agonists of H. glycines DAF-12 nuclear receptor. HEK293 GAL4-hgDAF12 UAS-luciferase reporter, agonist luminescence; normalized to butyrate control. AID 687014. actives 1.8% (n = 370,000). activation, % at 6.8 µM;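 active means activation above a cutoff set at the mean of all screened compounds plus 3 SD, cut at about 10% in these data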;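 further: 0% = DMSO wells and 100% = sodium butyrate wells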
# FXN GAA850 act = frataxin GAA850 promoter activation. HEK293 lucGAA850 FXN promoter luciferase reporter, 24 h; percent of 10 µM SAHA response. actives 0.56% (n = 360,000). activation, % at 6 µM;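 active means activation above the average of all compounds screened plus 3 SD, cutoff fixed separately per campaign, cut at about 7.5% in these data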;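 further: 0% = DMSO wells and 100% = 10 µM SAHA wells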
# DAX1 inh-2 = inhibitors of DAX1 repression of SF-1 activated StAR promoter; HEK293T StAR-luciferase reporter, SF-1/DAX-1 repression relief; inhibition, % at 6.8 µM; actives 1.1% (n = 370,000); AID 652010;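 active means inhibition above the mean over all tested compounds plus 3 SD, cut at about 3.6% in these data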;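 further: 0% = DAX-1 cells with DMSO and 100% = cells lacking DAX-1 with DMSO; higher inhibition means more luminescence from relief of DAX-1 repression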
# ssDAF-12 act = S. stercoralis DAF-12 activation, primary screen; AID 652126; activation, % at 6.8 µM; HEK293 ssDAF-12/GRIP1 lit1-tk-luc reporter, luminescence; % of 3 µM dafachronic acid response; actives 1% (n = 370,000);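 active means activation above the mean over all tested compounds plus 3 SD, cut at about 0.9% in these data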;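 further: 0% = DMSO-only wells and 100% = 3 µM delta7-dafachronic acid wells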
# Starred values were filed as active, the others as inactive; / = no result shown. Hits are enriched below; roughly 4.5% of the tested compounds scored in any of these assays.
SMILES,DAX1 inh-1,hcDAF-12 act,hgDAF-12 ag,FXN GAA850 act,DAX1 inh-2,ssDAF-12 act
COc1ccc(OCc2cc(C(=O)NC(C)c3nc(C)cs3)no2)c(Cl)c1 (stereo not drawn),2,4,12*,2,1,0
COc1cc(OC)c(OC)cc1/C=N/N(C)c1ccccc1,-2,-3,-1,3,-1,-1
COc1cc(C=NN=c2sc3ccccc3n2C)ccc1OCCO,/,-1,12*,/,2,0
CC(C)(C)NC(=O)C(c1ccnc2ccccc12)n1c(=O)c(-c2ccco2)nc2ccccc21 (stereo not drawn),/,3,-1,/,4.0*,0
CSCCC(N=C(NS(=O)(=O)c1ccc(C)cc1)c1ccccc1)C(=O)O (stereo not drawn),4.3*,2,4,1,0,-2
Cc1noc(C(=O)Nc2ccc(F)c(Cl)c2)c1Cl,1,1,7,5,1,0
O=C(CCCC(=O)N1CCN(c2ccccc2F)CC1)c1ccccc1,17*,0,8,4,2,0
O=S(=O)(c1ccc(CN2CCOCCOCCN(Cc3ccc(S(=O)(=O)C(F)(F)F)cc3)CCOCC2)cc1)C(F)(F)F,/,-4,-4,/,/,-2
COc1ccc(Cn2c(NC(=O)c3ccccc3)nc(Cc3ccccc3)c2Cc2ccccc2)c(OC)c1,/,0,5,/,1,-1
Nc1ccc(-c2nnc(-c3ccc(N)cc3)o2)cc1,4.4*,2,7,4,2,0
O=C(NNC(=O)c1ccc([N+](=O)[O-])cc1Cl)c1ccncc1,1,3,3,1,1,1.0*
COc1ccc(CN(CCN2CCOCC2)C(=O)c2ccc(F)cc2Cl)cc1OC,/,-3,0,/,1,-1
O=C(c1cc(-c2ccncc2)nc2ccc(Cl)cc12)N1CCN(Cc2ccc3c(c2)OCO3)CC1,-1,2,-4,-1,0,-1
O=C(Nc1ccc(Cl)c(Cl)c1)c1ccc(Cl)c(Cl)c1,2,5,13*,5,1,1
CCC(C)c1ccc(S(=O)(=O)N2CCN(C(=O)CN3C(=O)NC(C)(C4CC4)C3=O)CC2)cc1 (stereo not drawn),1,0,-2,-3,1,-1
COc1cccc(C2CC(c3ccc(C)cc3)n3nc(N)nc3N2)c1 (stereo not drawn),2,-3,-1,-1,0,-2
COc1ccccc1CC(=O)Nc1ccc(C(=O)N2CCCCC2)cc1,1,0,0,1,3.9*,-1
CCN(C(=O)CCc1cn(CC)c2ccccc12)c1ccc(Oc2cccnc2)cc1,/,-1,11*,/,3.6*,0
Clc1ccc(-n2c(SCc3cccc4ccccc34)nnc2-c2ccccc2)cc1,/,-2,-1,/,-1,-2
CC1CCCC(C)N1CCCNC(=O)c1ccc2nc(N3CCCCC3)sc2c1 (stereo not drawn),2,2,9,4,3.8*,-1
COC(=O)c1cccc(C(=O)N2CCCC(C(=O)c3cccc(OC(C)C)c3)C2)c1 (stereo not drawn),0,5.8*,0,2,-1,0
Cc1nn(-c2ccc(Cl)cc2)c(N)c1C(O)(CSc1nccn1C)C(F)(F)F (stereo not drawn),0,2,7,-2,0,1.0*
O=c1c(-c2cccs2)nc2ccccc2n1C(c1ccccn1)c1nc2ccccc2[nH]1 (stereo not drawn),/,2,12*,/,3,0
COc1ccc2c(C)cc(SCC(=O)NC3CCCC3)nc2c1,0,0,-1,-1,-2,-1
C[C@H](O)[C@@H]1C(=O)N2CCc3c([nH]c4cccc(-c5ccccc5)c34)[C@@H]2C[C@@H]1N(C)C(=O)c1ccccc1,/,-2,0,/,0,0
SMILES,DAX1 inh-1,hcDAF-12 act,hgDAF-12 ag,FXN GAA850 act,DAX1 inh-2,ssDAF-12 act
O=C(N1CCc2ccccc2C1)n1cc(C(O)(c2ccccc2)c2ccccc2)nn1,/,-5,-10,/,/,-2
CCN(CC)c1ccc2cc(-c3nc4ccccc4n3C)c(=O)oc2c1,2,2,3,3,3.6*,1.0*
Nc1nc(-c2cccs2)c(CC(=O)O)s1,-1,0,-2,1,0,-1
O=C1CCC[C@@H]2Cc3nc4cc5c(cc4cc3[C@@H]3CCN1[C@H]23)OCO5,6.1*,0,5,4,0,-1
CCCC(=O)Nc1ccc2oc(-c3ccc(OC)c(Br)c3)nc2c1,-1,0,-1,3,-1,-1
CCNS(=O)(=O)c1ccc(-c2ccc(-n3cnnn3)cc2)cc1,6.3*,0,-3,2,-1,-1
CCCCNC(=O)Nc1nnc(-c2ccc(OCC)cc2)o1,5.5*,1,1,1,0,-1
O=S(=O)(CC1NCCc2ccccc21)NCCc1ccccc1 (stereo not drawn),/,-1,0,/,0,-1
S=C(Nc1ccc(Br)cc1Cl)N1CCCC1,1,2,7,4,4.1*,0
Cc1ccc(S(=O)(=O)NC(=O)c2cc(C)n(CC(c3ccccc3)N(C)C)c2C)cc1 (stereo not drawn),5.5*,0,0,1,-1,-1
COC(=O)[C@]12C[C@H](CC(=O)NCC34CC5CC(CC(C5)C3)C4)C(=O)N(CCC3=CCCCC3)C1=C[C@H](C1CCCC1)O[C@@H]2C,/,-2,-2,/,-1,-1
Cc1cccc(-c2cccc3c4c([nH]c23)[C@@H]2C[C@H](N(C)C(=O)C3CCCCC3)[C@H]([C@H](C)O)CN2CC4)c1,/,2,-3,/,0,-1
COC(=O)[C@]1(C#N)CC(=O)N(C(C)C)[C@@H]1c1ccccc1,/,0,7,/,1,-1
COc1ccc2[nH]c3c(c2c1)CCN[C@]31C(=O)N(Cc2ccccc2)c2ccccc21,/,-2,-4,/,-1,-1
O=C(Cn1c(=O)cnc2ccccc21)NNC(=O)c1ccc(Cl)cc1,0,0,2,2,1,-1
Cc1cc(NC(=O)COC(=O)c2ccccc2Cl)no1,0,-2,-1,1,-1,-1
COc1cc(-n2c(C)nc3cc(C(=O)N4CCN(C(C)=O)CC4)ccc32)cc(OC)c1OC,/,-2,-2,/,0,-1
COC(=O)C[C@@H]1CC[C@H]2[C@H](COc3ccc(NC(=O)Nc4ccc(Cl)cc4)cc3C(=O)N2C)O1,/,-3,-1,/,-1,-1
O=C(Nc1ccc2c(c1)OCO2)c1c(F)cccc1F,1,6,13*,0,2,-1
Cn1ccsc1=NC(=O)c1cccc(C#N)c1,4.5*,0,3,3,0,-1
Cc1ccc(S(=O)(=O)NC2c3cccc4cccc(c34)C2Sc2nc(C)cc(C)n2)cc1 (stereo not drawn),-2,0,-1,6,0,1.4*
CCCCN1C[C@@H](COCc2ccccc2)Oc2cccc(F)c2S1(=O)=O,/,-3,5,/,-2,-1
CCN(C[C@H]1N[C@@](CC)(C(=O)OC)[C@H]2C(=O)N(Cc3ccccc3)C(=O)[C@@H]12)S(=O)(=O)c1ccc(-c2ccccc2)cc1,0,-1,-5,-1,0,-1
O=C(NCCc1ccccc1)c1ccccc1SCC(=O)N1CCCC1,0,6.4*,6,4,2,1.2*
COCCCNC(=O)C[C@H]1C[C@@]2(C(=O)OC)C(=C[C@H](C3CCCC3)O[C@@H]2C)N(Cc2ccco2)C1=O,/,-2,0,/,-1,-1
C=CCn1c(=O)c(C(=O)Nc2ccccc2O)c(O)c2ccccc21,1,3,1,3,0,1.0*

# Assay outcomes as filed in PubChem.
